Source: ChEMBL document CHEMBL3988442, “University of Dundee, Small-Polar-MMV Screening Library” (2021)
For some assays here: Potency and affinity values are given separately.

Assays:
Set-up in all cases: scale not given: direction of the effect not stated beside the values
[1] = target: Protein translocase subunit SecA (Escherichia coli (strain K12)) (UniProt P10408); experiment: Assay to Identify E. coli SecA ATPase Inhibitors; format: functional; details: 30 µM
[2] = target: T1, Ubiquitin-activating enzyme e1, putative (Leishmania donovani (strain BPK282A1)) (UniProt E9BSI1); experiment: Leishmania donovani Ubiquitin Activating Enzyme (LdE1); format: functional; details: 30 µM
T1 sequence (whole entry): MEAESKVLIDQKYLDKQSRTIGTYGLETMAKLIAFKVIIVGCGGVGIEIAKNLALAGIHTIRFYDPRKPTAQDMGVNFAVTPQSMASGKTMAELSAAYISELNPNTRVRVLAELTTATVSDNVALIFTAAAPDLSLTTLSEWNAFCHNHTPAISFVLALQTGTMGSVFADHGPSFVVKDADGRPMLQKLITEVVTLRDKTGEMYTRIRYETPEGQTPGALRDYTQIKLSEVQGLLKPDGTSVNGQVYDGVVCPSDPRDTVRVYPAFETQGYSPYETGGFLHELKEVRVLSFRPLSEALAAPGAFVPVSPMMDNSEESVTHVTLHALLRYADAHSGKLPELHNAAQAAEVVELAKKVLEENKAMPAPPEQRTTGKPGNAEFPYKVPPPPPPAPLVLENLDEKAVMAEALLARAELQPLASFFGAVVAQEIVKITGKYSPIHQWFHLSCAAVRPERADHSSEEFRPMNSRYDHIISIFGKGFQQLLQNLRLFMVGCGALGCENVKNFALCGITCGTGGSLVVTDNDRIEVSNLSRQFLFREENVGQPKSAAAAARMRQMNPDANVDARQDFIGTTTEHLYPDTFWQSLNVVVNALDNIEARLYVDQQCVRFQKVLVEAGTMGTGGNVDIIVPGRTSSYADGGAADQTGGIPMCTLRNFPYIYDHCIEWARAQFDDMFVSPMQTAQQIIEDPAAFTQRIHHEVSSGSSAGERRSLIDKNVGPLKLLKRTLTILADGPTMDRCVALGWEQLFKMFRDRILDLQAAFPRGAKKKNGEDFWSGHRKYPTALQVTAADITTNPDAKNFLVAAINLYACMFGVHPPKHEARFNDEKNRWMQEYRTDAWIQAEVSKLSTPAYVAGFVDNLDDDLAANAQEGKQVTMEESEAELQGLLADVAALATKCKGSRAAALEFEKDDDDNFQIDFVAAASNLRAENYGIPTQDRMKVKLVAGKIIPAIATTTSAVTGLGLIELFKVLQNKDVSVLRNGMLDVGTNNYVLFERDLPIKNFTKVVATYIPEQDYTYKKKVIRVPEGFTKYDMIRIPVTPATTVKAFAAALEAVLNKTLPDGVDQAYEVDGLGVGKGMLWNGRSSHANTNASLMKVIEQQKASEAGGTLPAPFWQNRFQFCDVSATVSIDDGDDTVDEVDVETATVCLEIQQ

[3] = target: AMP-activated protein kinase, AMPK (Homo sapiens) (UniProt P54646+O43741+P54619+Q9UGJ0+Q9Y478+Q13131+Q9UGI9); experiment: AMP-dependent Kinase enzyme assay. An in vitro enzyme assay that detects ADP turnover that is directly proportional to AMPK activity. This uses naive AMPK that is activated during the assay with MK-8722; format: functional; details: 30 µM
[4] = target: Sialic acid-binding Ig-like lectin 9 (Homo sapiens) (UniProt Q9Y336); experiment: Hs-Siglec9 ALPHAscreen SOP 20170721; details: 10 µM
Sialic acid-binding Ig-like lectin 9 (Homo sapiens), sequence (Q9Y336 whole entry): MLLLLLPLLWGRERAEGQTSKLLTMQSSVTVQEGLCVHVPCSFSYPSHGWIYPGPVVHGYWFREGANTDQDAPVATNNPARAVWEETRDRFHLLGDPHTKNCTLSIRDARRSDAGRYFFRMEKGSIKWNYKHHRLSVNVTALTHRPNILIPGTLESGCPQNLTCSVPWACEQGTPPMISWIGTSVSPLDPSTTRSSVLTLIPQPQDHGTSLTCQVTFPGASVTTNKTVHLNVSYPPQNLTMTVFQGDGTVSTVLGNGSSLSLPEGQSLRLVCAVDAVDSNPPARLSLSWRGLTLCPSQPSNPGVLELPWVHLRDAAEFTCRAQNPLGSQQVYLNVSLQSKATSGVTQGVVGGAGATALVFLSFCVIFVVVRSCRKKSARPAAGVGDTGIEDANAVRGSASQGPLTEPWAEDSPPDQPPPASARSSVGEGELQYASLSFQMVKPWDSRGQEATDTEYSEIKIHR

Trypanosoma cruzi = experiment: Trypanosoma cruzi phosphomannomutase and mannose-1-phosphate guanylyltransferase assay; format: functional; details: 10 µM
[5] = target: T2, Arginase-2, mitochondrial (Homo sapiens) (UniProt P78540); experiment: in vitro enzyme assay to detect the production of urea directly proportional to the activity of Arginase II; format: functional; details: 33.3 µM; further: in the data most compounds retested in dose-response had high values
T2 sequence (whole entry): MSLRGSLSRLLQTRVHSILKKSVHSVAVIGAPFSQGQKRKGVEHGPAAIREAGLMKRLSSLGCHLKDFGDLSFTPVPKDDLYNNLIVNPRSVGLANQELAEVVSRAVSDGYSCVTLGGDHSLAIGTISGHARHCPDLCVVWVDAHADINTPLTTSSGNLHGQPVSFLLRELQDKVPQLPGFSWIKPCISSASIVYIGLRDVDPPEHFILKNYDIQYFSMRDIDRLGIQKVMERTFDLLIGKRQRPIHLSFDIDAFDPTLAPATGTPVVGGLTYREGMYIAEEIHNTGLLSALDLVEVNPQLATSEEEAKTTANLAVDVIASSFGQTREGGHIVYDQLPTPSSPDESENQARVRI

[6] = target: T3, Proteasome subunit beta (Trypanosoma cruzi) (UniProt O96673); experiment: Trypanosoma cruzi proteasome chymotrypsin-like activity (TcProtChymo) assay.; further: in the data most compounds retested in dose-response had high values; format: functional; details: 9.37 µM
T3 sequence (whole entry): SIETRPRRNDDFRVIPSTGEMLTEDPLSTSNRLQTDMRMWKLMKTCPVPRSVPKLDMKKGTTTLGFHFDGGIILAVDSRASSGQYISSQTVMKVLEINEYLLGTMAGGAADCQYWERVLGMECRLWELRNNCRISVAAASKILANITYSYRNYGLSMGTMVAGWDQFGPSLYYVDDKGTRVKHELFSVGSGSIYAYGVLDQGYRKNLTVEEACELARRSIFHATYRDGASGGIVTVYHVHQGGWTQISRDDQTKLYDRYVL

Homo sapiens = organism: Homo sapiens; experiment: To identify inhibition of the IFN signalling (Jak-Stat) pathway via expression of an eGFP reporter gene under the control of an IFN-stimulated response element (ISRE) containing MxA promoter.; format: functional; details: 30 µM
[7] = target: T4, Tyrosyl-tRNA synthetase, putative (Trypanosoma cruzi (strain CL Brener)) (UniProt Q4DSP6); experiment: Trypanosoma cruzi tyrosyl tRNA synthetase (TcYRS) _High Tyrosine SOP; format: functional; details: 30 µM; further: in the data most compounds retested in dose-response had high values
T4 sequence (whole entry): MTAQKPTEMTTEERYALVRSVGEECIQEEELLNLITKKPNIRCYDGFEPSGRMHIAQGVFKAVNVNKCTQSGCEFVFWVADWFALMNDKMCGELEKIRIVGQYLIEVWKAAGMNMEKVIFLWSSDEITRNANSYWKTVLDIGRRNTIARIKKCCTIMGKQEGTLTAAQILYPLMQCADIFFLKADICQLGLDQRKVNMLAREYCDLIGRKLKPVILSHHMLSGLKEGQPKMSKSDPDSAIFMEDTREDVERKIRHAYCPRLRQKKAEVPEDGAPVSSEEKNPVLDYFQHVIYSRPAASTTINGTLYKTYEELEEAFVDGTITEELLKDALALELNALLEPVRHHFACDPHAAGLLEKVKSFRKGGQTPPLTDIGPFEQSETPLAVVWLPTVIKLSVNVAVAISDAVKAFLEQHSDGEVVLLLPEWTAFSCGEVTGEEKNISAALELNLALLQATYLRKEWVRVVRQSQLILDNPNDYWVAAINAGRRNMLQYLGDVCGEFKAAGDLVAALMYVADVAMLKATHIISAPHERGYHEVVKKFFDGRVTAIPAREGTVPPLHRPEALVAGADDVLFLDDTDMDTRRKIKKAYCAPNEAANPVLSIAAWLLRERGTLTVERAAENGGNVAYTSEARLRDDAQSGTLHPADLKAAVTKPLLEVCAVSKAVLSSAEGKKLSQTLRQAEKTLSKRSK

[8] = target: T4, Tyrosyl-tRNA synthetase, putative (Trypanosoma cruzi (strain CL Brener)); experiment: Trypanosoma cruzi tyrosyl tRNA synthetase (TcYRS) SOP; format: functional; details: 30 µM
[9] = target: Chromo domain-containing protein 1 (Saccharomyces cerevisiae (strain ATCC 204508 / S288c) (Baker's yeast)) (UniProt P32657); experiment: ScCHD-1 Enzyme Inhibition Assay; format: functional; details: 30 µM; further: in the data most compounds retested in dose-response had high values
Chromo domain-containing protein 1 (Saccharomyces cerevisiae (strain ATCC 204508 / S288c) (Baker's yeast)), sequence (P32657 whole entry, the tested form may be a part): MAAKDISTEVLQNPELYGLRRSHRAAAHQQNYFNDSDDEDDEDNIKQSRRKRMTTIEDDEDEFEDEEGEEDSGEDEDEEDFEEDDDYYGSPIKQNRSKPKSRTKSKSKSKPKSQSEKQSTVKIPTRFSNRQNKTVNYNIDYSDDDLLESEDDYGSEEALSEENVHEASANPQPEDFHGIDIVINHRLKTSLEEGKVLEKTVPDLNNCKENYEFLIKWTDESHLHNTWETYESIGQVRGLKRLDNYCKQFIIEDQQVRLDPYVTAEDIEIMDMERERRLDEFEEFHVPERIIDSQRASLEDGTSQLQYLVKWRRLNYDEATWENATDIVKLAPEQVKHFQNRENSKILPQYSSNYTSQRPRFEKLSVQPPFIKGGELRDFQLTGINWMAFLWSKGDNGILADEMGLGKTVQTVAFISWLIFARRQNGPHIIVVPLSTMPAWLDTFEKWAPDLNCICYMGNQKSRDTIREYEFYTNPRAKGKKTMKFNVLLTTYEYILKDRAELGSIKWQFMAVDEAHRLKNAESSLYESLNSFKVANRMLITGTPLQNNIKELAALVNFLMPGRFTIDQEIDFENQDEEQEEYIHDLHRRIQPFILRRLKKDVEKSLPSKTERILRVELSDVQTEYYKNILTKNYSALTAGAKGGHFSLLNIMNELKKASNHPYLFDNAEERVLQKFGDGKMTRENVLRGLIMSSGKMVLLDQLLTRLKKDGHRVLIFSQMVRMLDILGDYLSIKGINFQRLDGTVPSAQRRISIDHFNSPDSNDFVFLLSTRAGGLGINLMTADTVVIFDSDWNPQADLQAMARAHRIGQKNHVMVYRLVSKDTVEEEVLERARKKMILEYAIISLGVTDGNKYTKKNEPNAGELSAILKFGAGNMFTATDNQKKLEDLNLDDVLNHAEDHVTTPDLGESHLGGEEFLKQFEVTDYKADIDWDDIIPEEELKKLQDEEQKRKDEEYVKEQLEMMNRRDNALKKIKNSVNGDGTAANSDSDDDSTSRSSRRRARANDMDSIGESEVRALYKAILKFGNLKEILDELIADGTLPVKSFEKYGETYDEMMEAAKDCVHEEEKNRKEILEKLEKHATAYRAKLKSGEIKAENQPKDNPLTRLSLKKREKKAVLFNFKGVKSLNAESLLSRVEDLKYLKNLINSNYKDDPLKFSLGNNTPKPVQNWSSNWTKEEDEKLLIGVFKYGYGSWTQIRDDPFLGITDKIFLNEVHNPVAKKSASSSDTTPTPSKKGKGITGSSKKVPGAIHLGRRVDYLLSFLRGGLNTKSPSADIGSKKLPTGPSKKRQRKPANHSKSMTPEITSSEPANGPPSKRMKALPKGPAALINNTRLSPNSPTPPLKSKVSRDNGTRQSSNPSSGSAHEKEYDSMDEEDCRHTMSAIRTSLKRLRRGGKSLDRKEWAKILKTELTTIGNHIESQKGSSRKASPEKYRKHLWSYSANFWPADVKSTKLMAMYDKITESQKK

Protein translocase subunit SecA (Escherichia coli (strain K12)), sequence (P10408 whole entry): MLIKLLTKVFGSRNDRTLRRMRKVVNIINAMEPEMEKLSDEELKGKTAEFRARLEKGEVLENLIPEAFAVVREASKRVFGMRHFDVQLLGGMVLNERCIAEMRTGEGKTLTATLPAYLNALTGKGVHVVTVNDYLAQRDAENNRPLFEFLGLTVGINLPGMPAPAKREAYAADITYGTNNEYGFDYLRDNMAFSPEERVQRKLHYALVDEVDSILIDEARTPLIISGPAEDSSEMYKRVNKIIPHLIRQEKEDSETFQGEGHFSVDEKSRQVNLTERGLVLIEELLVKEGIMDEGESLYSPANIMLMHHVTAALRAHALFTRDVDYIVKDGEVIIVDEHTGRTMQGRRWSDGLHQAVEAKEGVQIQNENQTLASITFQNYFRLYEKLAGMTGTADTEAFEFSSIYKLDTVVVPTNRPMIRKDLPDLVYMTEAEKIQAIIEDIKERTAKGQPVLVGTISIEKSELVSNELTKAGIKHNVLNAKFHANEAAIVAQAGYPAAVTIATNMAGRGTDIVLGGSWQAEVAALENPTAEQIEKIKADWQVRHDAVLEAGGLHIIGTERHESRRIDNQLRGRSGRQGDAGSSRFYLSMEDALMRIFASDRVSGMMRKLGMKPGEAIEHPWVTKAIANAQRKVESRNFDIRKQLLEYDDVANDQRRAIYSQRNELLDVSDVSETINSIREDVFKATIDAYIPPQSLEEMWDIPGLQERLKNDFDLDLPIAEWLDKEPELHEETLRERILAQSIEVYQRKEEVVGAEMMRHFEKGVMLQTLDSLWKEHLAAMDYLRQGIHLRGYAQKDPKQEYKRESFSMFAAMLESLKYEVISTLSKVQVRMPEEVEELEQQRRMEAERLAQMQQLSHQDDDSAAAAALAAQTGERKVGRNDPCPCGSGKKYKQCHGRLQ

Row | SMILES | Percent Effect [1] | Percent Effect [2] | Percent Effect [3] | Percent Effect [4] | Percent Effect (Trypanosoma cruzi) | Percent Effect [5] | Percent Effect [6] | Percent Effect (Homo sapiens) | Percent Effect [7] | Percent Effect [8] | Percent Effect [9]
1 | CC(Cn1cccn1)NC(=O)Nc1ccc(N(C)C)nc1 (stereo unspecified) | -4.33% | 1.39% | -12.7% | -12% | -7.09% | 0.883% | 22.3% | 10.8% | 1.05% | -2.56% | -1.82%
2 | COCCN1CCN(C(=O)c2ccncc2F)Cc2cccnc21 | 2.77% | 6.67% | 4.36% | -2.01% | -10.6% | -1.58% | 20.3% | 0.197% | 3.17% | -5.13% | -10.5%
3 | Cc1ccc(-c2nc(CN3CCc4nn(C)c(=O)cc4C3)no2)cc1 | -1.55% | -24.3% | 7.36% | -4.73% | 5.75% | 2.81% | -12.8% | 2.86% | -0.493% | -1.24% | -4.17%
4 | O=C(CCc1cscn1)NS(=O)(=O)c1ccc2c(c1)CCC2 | -5.7% | 15.3% | -13.9% | 36.9% | 7.29% | 22.5% | 3.33% | 5.07% | 3.16% | 15.4% | -4.74%
5 | Cc1nc(Cn2nc(C3CCNCC3)n(Cc3ccccc3)c2=O)no1 | -0.936% | 5.41% | 0.118% | 2.54% | -4.25% | -4.29% | 12.1% | 26.5% | 3.7% | 4.88% | -4.29%
6 | CS(=O)(=O)NC[C@]12COC[C@H]1CN(C(=O)c1ccccc1)C2 | -1.33% | -52% | -0.526% | 9.67% | -4.63% | 0.645% | -1.22% | 11.1% | -79.4% | -147% | -6.34%
7 | COc1cccc2cc(CNC(=O)N3CCCC(O)C3)oc12 (stereo unspecified) | -6.3% | -2.53% | -3.54% | 1.57% | 8.59% | -3.8% | 1.39% | 6.63% | 3.45% | 8.86% | -5.74%
8 | CC(NC(=O)N1CCC(n2cncn2)CC1)c1ccc(F)cc1F (stereo unspecified) | -3.51% | 12.7% | -2.69% | 7.75% | -0.0944% | -1.14% | 8.6% | 8.31% | 5.42% | 13.9% | -5.72%
9 | Cc1cnn(CC2CCCN2C(=O)CCCc2nc(C)no2)c1 (stereo unspecified) | -1.89% | 13.2% | 1.65% | -10.6% | -3.21% | -3.55% | 4.89% | 27.9% | 1.06% | 10.4% | -6.12%
10 | O=C(CSCC1CC1)N1CCCC(c2nccn2Cc2ccncc2)C1 (stereo unspecified) | -2.74% | 15.3% | -12.9% | 10.9% | 2.62% | 2.65% | 7.37% | -2.75% | 3.16% | 10.3% | -2.97%
11 | COc1ccc(OC)c(NC(=O)c2nc3ccccc3n(C)c2=O)c1 | 1.79% | -15.6% | 3.42% | -2.14% | 0.888% | 3.23% | 9.22% | 3.54% | 1.06% | 14.1% | -7.41%
12 | CS(=O)(=O)N1CC[C@H]2[C@H](C[C@@H](Cn3cncn3)N2CC2CC2)C1 | -6.68% | 10.4% | 9.89% | 7.05% | -1.87% | -4.14% | 7.16% | -4% | 3.23% | 6.17% | -0.097%
13 | O=C(NCc1cc[nH]n1)N1CCN(c2ccccc2Cl)CC1 | -5% | 23.7% | -1.65% | 3.62% | 1.96% | -0.719% | 14.1% | 15.6% | 7.39% | 18.5% | -10.1%
14 | COc1ccccc1CC(=O)N1CCC(NCc2c[nH]nc2C)CC1 | -1.53% | 13.5% | -1.94% | -8.2% | -1.02% | 0.924% | 3.95% | 2.04% | 7.92% | 23.2% | -6.91%
15 | N#CC1(C(=O)Nc2ccc(OC(F)F)cc2)CCCC1 | -4.03% | 1.39% | 5.97% | -0.254% | 0.68% | 2.21% | 3.68% | -8.03% | 2.1% | 5.13% | -0.635%
16 | COc1cccc(Cc2nnc(SC3CCOC3=O)o2)c1 (stereo unspecified) | -4.53% | -2.67% | -9.71% | 15.1% | 2.04% | 0.521% | 5.41% | 5.46% | -4.92% | 8.64% | -2.72%
